Laboratory results: PubChem BioAssay
The source made the active and inactive calls. How the calls were made is not given here.

target: Pantothenate synthetase (Mycobacterium tuberculosis (strain ATCC 25618 / H37Rv)) (UniProt P9WIL5); assay: Recombinant Mtb pantothenate synthetase (PanC) inhibitors, coupled enzyme, confirmatory (AID 375); details: coupled enzyme assay; at 10 µM, active compounds read high;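 further: 0% = full reaction with vehicle and 100% = no enzyme background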
Sequence (P9WIL5 whole entry, looked up): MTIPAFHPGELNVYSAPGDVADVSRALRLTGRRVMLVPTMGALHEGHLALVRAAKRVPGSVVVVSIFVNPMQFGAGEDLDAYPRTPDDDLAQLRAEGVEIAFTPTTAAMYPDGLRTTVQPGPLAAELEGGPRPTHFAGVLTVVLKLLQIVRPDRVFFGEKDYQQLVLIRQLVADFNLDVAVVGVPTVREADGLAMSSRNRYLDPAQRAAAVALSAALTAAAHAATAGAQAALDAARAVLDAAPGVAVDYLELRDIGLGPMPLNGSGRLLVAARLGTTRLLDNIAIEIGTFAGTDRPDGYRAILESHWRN

| SMILES | inhibition |
| --- | --- |
| CCCOC(=O)C1C2C=CC3(CN(c4cccc(Cl)c4)C(=O)C13)O2 (stereo not given) | 0% (inactive) |
| Cc1ccc(-c2nnn(CC(=O)N(Cc3ccco3)C(C(=O)NC(C)(C)C)c3cccs3)n2)o1 (stereo not given) | 0% (inactive) |
| CCCCC(=O)O[C@H]1CC[C@H]2[C@@H]3CCc4cc(O)ccc4[C@H]3CC[C@]12C | 6% (inactive) |
| Cc1ccc2[nH]c3c(=O)n(CCCN4CCN(C)CC4)cnc3c2c1 | 4% (inactive) |
| N#CC1=C(N)S[C@H](C(=O)C23CC4CC(CC(C4)C2)C3)[C@H]1c1ccncc1 | 0% (inactive) |
| COC(=O)c1sc(N)c(C(=O)OC)c1COC(=O)C1CC(=O)N(Cc2ccco2)C1 (stereo not given) | 3% (inactive) |
| CCOC(=O)Cn1c(CCC(=O)O)ccc1-c1ccc(F)cc1 | 3% (inactive) |
| Cc1cnc(C(=O)Nc2ccc(N3CCOCC3)cc2)cn1 | 4% (inactive) |
| CCCC(=O)N=C1SC2CS(=O)(=O)CC2N1c1ccc(CC)cc1 (stereo not given) | 0% (inactive) |
| Cc1noc(C)c1CSc1nnc(-c2ccncc2)n1-c1cccc(Cl)c1C | 0% (inactive) |
| O=C(Nc1ccc2snnc2c1)N1CCN(c2ccccc2)CC1 | 0% (inactive) |
| Cc1cc(OCC(=O)N2CCCC2)cc(C)c1Cl | 2% (inactive) |
| CCCn1c(SCC(=O)Nc2ccccc2C(=O)OCC)nc2c1c(=O)n(C)c(=O)n2C | 0% (inactive) |
| COc1ccc(-c2cc(C(=O)Nc3ccc(C)cc3)no2)cc1 | 0% (inactive) |
| Cc1ccc(S(=O)(=O)N2CCCC2C(=O)OCc2ccco2)cc1 (stereo not given) | 5% (inactive) |
| Cc1ccc(C(C(=O)NC2CCCCC2)N(C(=O)c2csnn2)C2CCCC2)o1 (stereo not given) | 0% (inactive) |
| CN1C(=O)CSc2ccc(NC(=O)N3CCN(c4ccccn4)CC3)cc21 | 8% (inactive) |
| O=C(Nc1cccnc1N1CCOCC1)c1ccco1 | 10% (inactive) |
| CCOC(=O)Nc1sc(=S)n(C)c1C | 9% (inactive) |
| O=C(NC1CCCc2ccccc21)C1CCN(c2nnc(-n3cccc3)s2)CC1 (stereo not given) | 0% (inactive) |

| SMILES | inhibition |
| --- | --- |
| CCOC(=O)N1CCN(CC(=O)Nc2c(C(=O)OC)[nH]c3cccc(Cl)c23)CC1 | 0% (inactive) |
| CC(C)CNS(=O)(=O)c1ccc(CCC(=O)N2CCOCC2)cc1 | 0% (inactive) |
| Cc1ccccc1NC(=O)C1CC(=O)N(c2ccccc2F)C1 (stereo not given) | 1% (inactive) |
| COC(=O)C1=C(C)NC(C)=C(C(=O)OC)C1c1ccccc1[N+](=O)[O-] | 0% (inactive) |
| O=C(c1ccco1)N1CCN(CC2CC3C=CC2C3)CC1 (stereo not given) | 7% (inactive) |
| C=CCC(NCc1ccco1)c1ccc(OC)cc1OC (stereo not given) | 3% (inactive) |
| O=C(NCc1nc2ccccc2[nH]1)c1ccc(Cl)c(S(=O)(=O)N2CCCC2)c1 | 1% (inactive) |
| CCCN1CCN(C(=O)c2cn(CC(C)C)c(=O)c3cc(OC)c(OC)cc23)CC1 | 5% (inactive) |
| COc1ccc(Br)cc1CNC(=O)C1CCCN(S(C)(=O)=O)C1 (stereo not given) | 6% (inactive) |
| COC(=O)C1=CN(C)C=C(C(=O)OC)C1c1ccc(O)c(OC)c1 | 0% (inactive) |
| C=CCN(C(=O)CNC(=O)c1ccco1)C(C(=O)NC1CCCCC1)c1ccccc1F (stereo not given) | 0% (inactive) |
| Cc1cc(NC(=O)CCC(=O)N(CC2CCCO2)C(C(=O)NC2CCCC2)c2ccccc2C)no1 (stereo not given) | 0% (inactive) |
| Cc1ccc(OCC(O)Cn2c(=N)n(CCN3CCCCC3)c3ccccc32)cc1 (stereo not given) | 0% (inactive) |
| O=C(OCc1nnc(-c2ccccc2)o1)C1=COCCO1 | 0% (inactive) |
| CCN(CC)CCOc1cccc(C(C)C)c1 | 4% (inactive) |
| COCCCn1c(SCC(=O)N2CCc3ccccc32)nnc1-c1ccoc1C | 9% (inactive) |
| Cc1ccccc1C(OCCN(C)C)c1ccccc1 (stereo not given) | 0% (inactive) |
| Cn1c(=O)c2c(nc(NCCc3ccccc3)n2CC(=O)NCCc2ccccc2)n(C)c1=O | 0% (inactive) |
| Cc1c(C(=O)NCc2ccccc2)oc2c1C(=O)CCC2 | 0% (inactive) |
| CN(C)C(=O)Cn1c(SCC(=O)NC2CCCCC2)nc2ccccc21 | 0% (inactive) |
